From PubChem BioAssay
Sfp PPTase inh: qHTS Assay for Inhibitors of Bacillus subtilis Sfp phosphopantetheinyl transferase (PPTase); 4'-phosphopantetheinyl transferase ffp (Bacillus subtilis), Q9F4F7; Biochemical Sfp PPTase activity, qHTS; Potency, µM, for inactives: largest response in the series, negative = inhibition, actives largely listed as inhibitors; hit rate 3.5% among 310,000; AID 1490, 2009;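 further: the enzyme is Sfp with the accession as filed and its product quenches rhodamine fluorescence; potency means the concentration at half of the fitted maximal effect; 0% = enzyme reaction without inhibitor and -100% = no enzyme wells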
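With Hepes-Na pH 7.6 buffer containing 10 mM MgCl2, Sfp (15 nM) modified BHQ-2-YbbR (12.5 uM) using rhodamine-CoA (5 uM). Two reads 30 minutes apart at 525/598 nm yielded each well's rate.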
G9a inh: qHTS Assay for Inhibitors of Histone Lysine Methyltransferase G9a | G9a H3K9 monomethylation, AlphaScreen, 2 h | Potency, µM (top dose mostly 102 µM), inactives show at the top dose activity, negative = inhibition, hits mostly inhibitors | AID 504332, 2011 | hit rate 8.8% among 350,000; further: potency means the concentration at half of the fitted maximal effect; nearly all actives have a fitted effect of over 75% in size
Target sequence (Q96KQ7 913-1193 limits assumed): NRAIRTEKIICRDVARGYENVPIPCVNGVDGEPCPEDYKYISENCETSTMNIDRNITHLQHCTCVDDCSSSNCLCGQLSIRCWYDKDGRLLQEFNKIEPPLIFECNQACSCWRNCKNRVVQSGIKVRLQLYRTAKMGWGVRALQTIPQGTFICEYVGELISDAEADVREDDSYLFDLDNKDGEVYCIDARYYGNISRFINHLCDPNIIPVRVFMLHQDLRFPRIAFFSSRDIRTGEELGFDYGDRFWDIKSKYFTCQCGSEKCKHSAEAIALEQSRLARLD
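G9a (20 nM) was preincubated 15 min with compound, then reacted 2 h at room temperature with 500 nM biotin-H3K9 peptide and 20 µM SAM. Monomethyl-H3K9 detected by AlphaScreen using anti-H3K9me1 antibody.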
FBPA coupling cs: qHTS Assay for Inhibitors of Fructose-1,6-bisphosphate Aldolase from Giardia Lamblia: Coupling assay counterscreen | hit rate 0.67% among 290,000 | coupling enzyme system counterscreen, AmpLite Red fluorescence | activity change, negative = inhibition, % at 58.2 µM, hits read low; in the data active means activity change below about -30%
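Coupling enzymes only (glyceraldehyde-3-phosphate) + compound, at 57.5 uM final, 10 min RT; add substrate/coupling/AmpLite Red mix, 20 min RT; fluorescence ex 525/em 598 nm. Actives flag coupling-system interference.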
Tau fibril FP: qHTS for Inhibitors of Tau Fibril Formation, Fluorescence Polarization; Potency, µM (doses to about 57.7 µM), for the others: top-dose activity, negative = inhibition, usual class: inhibitors; Microtubule-associated protein tau (Homo sapiens), P10636; AID 1468, 2008; hit rate 0.39% among 280,000; K18 P301L tau heparin fibrillization, Alexa594 FP, 6 h; further: potency means the concentration at half of the fitted maximal effect; nearly all actives have a fitted effect of over 55% in size
Target sequence (P10636 561-689 P618L limits assumed): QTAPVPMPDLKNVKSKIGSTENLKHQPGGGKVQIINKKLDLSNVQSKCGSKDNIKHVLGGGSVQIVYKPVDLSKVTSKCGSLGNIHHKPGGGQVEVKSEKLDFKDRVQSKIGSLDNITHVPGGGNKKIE
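K18 P301L tau (15 uM unlabeled/0.24 uM Alexa 594-labeled, final) + compound + heparin 20 uM final; 100 mM NaOAc pH 7; 6 hr 37 C; ThT 30 uM final added, 1 hr RT; FP ex 555/em 632 nm.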
Tau fluor cs: Counterscreen qHTS for Inhibitors of Tau Fibril Formation, Fluorescence Polarization; tau K18 P301L Alexa594 fluorescence, heparin fibrillization; Potency, µM (highest dose often 57.7 µM), for inactives: at the top dose activity change, negative = decrease; hit rate 0.93% among 280,000; further: potency means the concentration at half of the fitted maximal effect; nearly all actives have a fitted effect of over 55% in size
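Human tau K18 P301L (15 uM unlabeled, 0.24 uM Alexa 594-labeled) in 100 mM sodium acetate pH 7 with 20 uM heparin, 6 hr at 37 C. ThT 30 uM added, 1 hr ambient; Alexa 594 FP and total fluorescence read at 555/632 nm.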
Tau ThT inhib: qHTS for Inhibitors of Tau Fibril Formation, Thioflavin T Binding; recombinant tau K18 P301L (four-repeat tau fragment), heparin-induced fibrillization, ThT fluorescence; Potency, µM (top dose mostly 57.4 µM), inactives show at the top dose activity, negative = inhibition, actives largely listed as inhibitors; hit rate 2.1% among 270,000; further: potency means the concentration at half of the fitted maximal effect; nearly all actives have a fitted effect of over 55% in size
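Heparin-induced (20 uM) aggregation of recombinant human K18 P301L tau, 15 uM unlabeled with 0.24 uM labeled, pH 7 acetate buffer, 6 hr at 37 C with compound. Fibrils quantified by 30 uM ThT fluorescence after 1 hr ambient incubation.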
An asterisk follows results filed as active; ? = inconclusive; nt = not tested or not shown; [ ] = another dose, or the depositor's remark. An excerpt weighted towards active compounds, which were near 11% of everything screened. Unless noted, the call rests on the fitted dose curve; in most records, active means well fitted curve in the direction sought with a large enough effect; inconclusive means small, poorly fitted or top-dose-only effect, or another doubt; inactive means no such curve, though single readings can be large; an effect the other way counts as inactive or inconclusive. Unless noted, on the % scale 0 is the no-effect control and ±100 the full control effect.

SMILES	Sfp PPTase inh	G9a inh	FBPA coupling cs	Tau fibril FP	Tau fluor cs	Tau ThT inhib
O=C(CCc1ccccc1)N(Cc1cccnc1)c1nc2ccc(F)cc2s1	nt	4%[59 µM]	nt	2%	-17%	-14%
CCOc1ccccc1NC(=O)CSc1nnc(-c2ccco2)n1Cc1ccco1	-11%	18µM*	2	-2%	-9%	-10%
Cc1ccc(S(=O)(=O)NCC2CCC(C(=O)NC3CCCCC3)CC2)cc1 (stereo not drawn)	7%	8%	6	nt	nt	nt
CCN(CC)C(=O)CN1C(=O)/C(=C/c2ccccc2)SC1=S	-15%	9%	3	-14%	-3%	nt
N#C/C(=C/c1ccco1)c1nc2ccccc2s1	-23%	?	-6	1%	2%	9%
CC(C)(C)C(=O)[C@H]1[C@H](c2ccccc2)[C@@]2(N=C(c3ccccc3)OC2=O)C2c3ccccc3C=NN21 (stereo partly drawn)	3%	79µM*	-2	-8%	-29%	?
CCCCS(=O)(=O)N1CCC(C(=O)Oc2ccc(Cl)cc2)CC1	6%	nt	-1	nt	nt	nt
O=[N+]([O-])c1cccc(C(=S)N2CCN(c3ccccc3)CC2)c1	32µM*	8.9µM*	2	-3%	?	?
Cc1ccc2nc(SCC(=O)Nc3ccc4c(c3)CCC4)[nH]c2c1	4%	4%[59 µM]	0	2%	6%	?
CCc1nnc(NS(=O)(=O)c2ccc(NC(=O)OC)cc2)s1	-14%	18µM*	8	-5%	-9%	-8%
CCOC(=O)Cn1cc(C(=O)c2cccs2)c2ccccc21	19%	-21%[12.7 µM]	-4	-8%	-16%	-4%
CCOc1ccc(NC(=O)Cn2c(=O)n(Cc3ccccc3)c(=O)c3c4c(sc32)CN(C(C)=O)CC4)cc1	nt	-20%[59 µM]	nt	?	?	3%
CCOC(=O)c1ccc(NC(=O)CN2CCN(CCN=CC3=C(O)CC(C)(C)CC3=O)CC2)cc1	12%	-2%[59 µM]	-1	0%	-10%	-17%
Cc1ccccc1CNC(=O)CCS(=O)(=O)c1cc2c3c(c1)CCN3C(=O)CC2	nt	-7%[59 µM]	nt	-3%	0%	6%
CC(C)OC(=O)c1c(NC(=O)c2cc3nc(-c4ccccc4)cc(C(F)(F)F)n3n2)sc2c1CCCC2	nt	13µM*	nt	-6%	-14%	?
Cc1c(C(=O)c2ccccc2)c2ccccn2c1CCc1ccccn1	-48%	40µM*	-16	-2%	-11%	?
CC[n+]1c(C)sc2c3ccsc3ccc21	1.4µM*	1.6µM*	2	-11%	-4%	?
CCN(CC)c1ccc(NC(=S)NC(=O)Cc2ccccc2)cc1	8%	7.9µM*	1	13%	?	-5%
O=C1C(Cl)=C(N2CCCCC2)C(=O)N1c1ccccc1Cl	-6%	6%[12.7 µM]	4	20µM*	?	14µM*
Cc1cccc(NC(=O)c2sc3nc4c(c(-c5cccs5)c3c2N)CN(C)CC4)c1	?	45µM*	-1	?	28µM*[quencher]	16µM*
COc1ccc(N2CC(NC(=O)c3ccc(S(=O)(=O)N4CCCCC4)cc3)CC2=O)cc1OC (stereo not drawn)	nt	7%[59 µM]	nt	-4%	-5%	-1%
CCN(c1ccc(NC(=O)c2ccc(N3CCCC3=O)cc2)cc1)C(C)C	nt	3.5µM*	nt	nt	nt	nt
COc1ccc(C2CC(=O)c3cc(-c4nc(-c5ccc(Cl)cc5)cs4)c(=O)[nH]c3C2)cc1OC (stereo not drawn)	nt	-38%[59 µM]	nt	?	-9%	-8%
Cc1cccc(C)c1NC(=S)N(CCN(C)C)C(C)c1cccnc1 (stereo not drawn)	79µM*	-1%[59 µM]	0	0%	-5%	-6%
Cn1c(=O)n(C)c2cc(N3CCOCC3)c(NS(=O)(=O)c3ccc(C(C)(C)C)cc3)cc21	nt	?	nt	1%	-11%	-12%
SMILES	Sfp PPTase inh	G9a inh	FBPA coupling cs	Tau fibril FP	Tau fluor cs	Tau ThT inhib
COc1ccc(NC(=O)[C@H](C)NC(=O)C2CCN(S(=O)(=O)c3ccc(C)cc3)CC2)cc1	27%	29%	nt	nt	nt	nt
Cc1cccc(C2(c3cccc(C)c3)CC2C(=O)Nc2ccc([N+](=O)[O-])cc2O)c1 (stereo not drawn)	11%	?	-19	?	10µM*[quencher]	?
Cc1ccc(C(=O)N2CCSC2=S)cc1	15%	-7%	-4	3%	-4%	?
S=C1NC2=C(CCC/C2=C\c2ccccc2)C(c2ccccc2)N1 (stereo not drawn)	22µM*	8.9µM*	2	-9%	-2%	?
COc1cccc(C(=O)/C=C/Nc2ccc(S(=O)(=O)Nc3onc(C)c3C)cc2)c1	9%	?	12	4%	-13%	?
O=C1C(=O)N(c2cccc(Cl)c2)C(c2ccccc2[N+](=O)[O-])/C1=C(\O)c1ccccc1 (stereo not drawn)	22µM*	28µM*	-9	0%	-6%	?
Cc1nc2ccccn2c1C(=O)N/N=C/c1ccccc1	22%	8%[2.33 µM]	3	nt	nt	nt
CCN(CC)S(=O)(=O)c1ccc2c(c1)N(CC(=O)Nc1c(C)cc(C)cc1C)C(=O)CS2	nt	8%[59 µM]	nt	-8%	-6%	8%
C=CCn1c(-c2ccoc2C)n[nH]c1=S	4%	?	-6	9%	-3%	-10%
COc1ccc(Br)cc1/C=N/NC(=O)c1cc(Br)ccc1O	5%	40µM*	1	-1%	-25%	?
COc1ccc(-n2c(-c3cc(-c4ccccc4)sc3N)n[nH]c2=S)cc1	-20%	1%	-1	nt	nt	nt
Cc1onc(-c2ccccc2Cl)c1C(=O)NCc1nc(-c2ccccc2)no1	89µM*	?	-2	-6%	-16%	-4%
O=C(CN(CC1CCCO1)C(=O)CNS(=O)(=O)c1ccccc1)NCc1ccco1 (stereo not drawn)	-4%	nt	0	-10%	-7%	2%
C=CCn1c(SCC(=O)NC2CCCC2)nc2scc(-c3ccco3)c2c1=O	10µM*	?	0	?	-19%	28µM*
COc1ccc(Cc2n[nH]c(=S)n(N)c2=O)cc1	56µM*	?	-1	7%	-4%	-2%
CCOC(=O)C1CCN(Cc2ccc(OC)c(OCc3ccccc3)c2)CC1	-17%	28µM*	0	nt	nt	nt
CCOC(=O)N1CCN(S(=O)(=O)c2ccc(C(=O)Nc3nc4c(s3)CC(C)CC4)cc2)CC1 (stereo not drawn)	21%	-8%	2	-9%	-13%	-16%
COc1ccc(N2CSC3=C(C#N)C(c4cc(OC)ccc4OC)CC(=O)N3C2)c(OC)c1 (stereo not drawn)	3.2µM*	2.2µM*	-46*	28µM*	?	13µM*
Cc1cccc(Cl)c1NC(=S)NN	-1%	3.5µM*	1	nt	nt	nt
